In PubChem BioAssay (NCI):
Compounds without any hit were thinned out: in the full panel of roughly 83,000, 20% have a hit.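 Cells were grown in 96-well plates and exposed to the test compound at a single concentration for 48 hours; results are reported as percent growth, with values below 10 considered active.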 Active and inactive are the calls of the source.

Each compound was assayed on MDA-MB-435 melanoma (assay: NCI-60 one-dose screen, 48 h (100 = growth as untreated, 0 = no growth, -100 = all killed)). Details: 10 µM unless noted.
Protocol: Growth inhibition of the MDA-MB-435 human Melanoma tumor cell line is measured as a screen for anti-cancer activity. Cells are grown in 96 well plates and exposed to the test compound for 48 hours. Compounds are tested at a single concentration, which is 10^-5 M for most compounds. The reported endpoint is percent growth (GI% or GIPRCNT), where numbers from 0 - 100% represent growth inhibition, and numbers from -100% - 0 represent cell death. For example, a value of 40 represents 60% growth inhibition. A value of 0 means no net growth occurred over the course of the experiment. A value of -40 indicates 40% of cells at the beginning of the experiment died by the end of the experiment. A value of -100 means all cells are dead at the end of the experiment.
NCI-60 Human Tumor Cell Lines Screen was performed using the standard one-dose NCI protocol, which is described in more detail at https://dtp.cancer.gov/discovery_development/nci-60/default.htm.
Compounds with GIPRCNT values below 10 were considered active. Activity score was based on GIPRCNT using the following formula: […]
Score is 0 for GIPRCNT values of 100 or above, 50 for GIPRCNT values of 0, and 100 for GIPRCNT values of -100.

Question: `C/C(=N\NC(=O)c1ccc(C(C)(C)C)cc1)c1ccc(O)cc1O` was tested. Which growth did it give?
Answer: 27.7% (inactive)

Question: How did the growth turn out when `N#C/C(Sc1nc2sc3c(c2c(=O)n1Cc1ccccc1)CCCC3)=C1/SC=C(c2ccc(Cl)cc2)N1c1ccccc1` was run?
Answer: 109% (inactive)

Question: For `Nc1nc(N)c2c(n1)NC(c1ccc3c(c1)OCO3)CC(c1cccc(Nc3ccncc3)c1)=N2` (stereo not given), which growth is on record?
Answer: 50.5% (inactive)

Question: Which growth does the source give for `CN1CCN(Cc2ccc(NC(=O)c3cncc(C#Cc4c(N)ncc5c(F)cccc45)c3)cc2C(F)(F)F)CC1` here?
Answer: -83% (active)

Question: For `O=C(Oc1ccccc1)c1cc(O)c(O)c(O)c1`, which growth is on record?
Answer: 53.3% (inactive)

Question: With `COc1ccc(C2=NN(C=O)C(c3ccc(Oc4nc5c(c(=O)n(C)c(=O)n5C)n4C)c(OC)c3)C2)cc1` (stereo not given) as the compound, how does the growth read?
Answer: 61.2% (inactive)

Question: How did the growth turn out when `CCCCN(CCC#N)C(N)=O` was run?
Answer: 110% (inactive)

Question: Which growth does the source give for `COc1cc2c(c(OC)c1OC)CCC(c1cccc(C(=O)Nc3ccccc3Br)c1)O2` (stereo not given) here?
Answer: 94% (inactive)

Question: For `Cc1c(-c2cnc3ccc(Cl)cc3c2C(=O)O)nnn1-c1ccc(Cl)cc1`, which growth is on record?
Answer: 105% (inactive)

Question: `C#CC(F)(F)[C@]1(O)CCC2C3CCC4=CC(=O)CCC4=C3[C@@H](c3ccc(N(C)C)cc3)C[C@@]21C` (stereo not given in full) was tested. Which growth did it give?
Answer: 103% (inactive)

Question: `COc1ccc(S(=O)(=O)Oc2ccc(-c3sc4cc(OS(=O)(=O)c5ccc(OC)cc5)ccc4c3C(=O)c3ccc(OCCN4CCCCC4)cc3)cc2)cc1` was tested. Which growth did it give?
Answer: 105% (inactive)

Question: With `C[C@@H]1N=C(c2ccc(Cl)cc2Cl)Nc2nc3ccccn3c2C1=O` as the compound, how does the growth read?
Answer: -16.6% (active)

Question: How did the growth turn out when `COc1cccc2cc(N(C)c3ncnc4ccccc34)ccc12` was run?
Answer: 16.6% (inactive)

Question: Which growth does the source give for `COC(=O)c1cc(-c2cc(OC)c(OC)c(OC)c2)[nH]c1N/N=C/c1c(Cl)cccc1Cl` here?
Answer: -2.15% (active)

Question: Which growth does the source give for `N#CC1=C(N)Oc2c(ccc3cccnc23)C1c1ccccc1` (stereo not given) here?
Answer: -47.4% (active)

Question: Which growth does the source give for `c1ccc2[nH]c(-c3ccc(-c4nccc5c4[nH]c4ccccc45)cc3)nc2c1` here?
Answer: 59.7% (inactive)

Question: `Cc1c2cnccc2c(C)c2c1c1cc(C(=O)O)ccc1n2C` was tested. Which growth did it give?
Answer: 5.58% (active)

Question: How did the growth turn out when `COc1ccc(CNc2c3ccccc3nc3ccccc23)cc1OC` was run?
Answer: 29.4% (inactive)

Question: How did the growth turn out when `COC(=O)[C@@H](Cc1c[nH]c2ccccc12)NC(=O)[C@H](Cc1ccccc1)NCc1ccncc1` was run?
Answer: 113% (inactive)

Question: With `CC1=C([Se]CC(OC(=O)[C@@H](CO)NC(=O)OC(C)(C)C)C(=O)NCCCCCC(=O)OCc2ccccc2)C(=O)c2ccccc2C1=O` (stereo not given in full) as the compound, how does the growth read?
Answer: -83.3% (active)

Question: For `Nc1ccc(Cl)c2c(=O)c3ccccc3[nH]c12`, which growth is on record?
Answer: 86.3% (inactive)

Question: Which growth does the source give for `CCOC(=O)/C(=C\c1ccccc1Cl)P(=O)(OCC)OCC` here?
Answer: 45.1% (inactive)

Question: How did the growth turn out when `O=C(O)/C=C\C(=O)Nc1ccc2c(c1)Cc1cc(F)ccc1-2` was run?
Answer: 102% (inactive)

Question: With `COc1cc(/C=C/C(=O)c2ccc(-n3cc(CN4CCN(c5cc6c(cc5F)c(=O)c(C(=O)O)cn6C5CC5)CC4)nn3)cc2)cc(OC)c1OC` as the compound, how does the growth read?
Answer: 81.9% (inactive)

Question: Which growth does the source give for `Cc1c(N2CCCCC2)[nH]c2ccccc12` here?
Answer: 103% (inactive)

Question: `COC(=O)c1c(C)nc(C)c2c1C(=O)C(Br)=C(NCCCCO)C2=O` was tested. Which growth did it give?
Answer: -25.3% (active)

Question: With `CS(=O)(=O)Nc1cc(-c2ccc3ncnc(Nc4cccc(Cl)c4)c3c2)cnc1Cl` as the compound, how does the growth read?
Answer: 8.58% (active)

Question: For `O=S(=O)(Nc1ccc(Br)cc1)c1ccc(-c2cnc(C3CC3)o2)cc1`, which growth is on record?
Answer: -9% (active)

Question: With `COc1cc(-c2ccc(-c3ccc(C(=N)N)s3)s2)cc(OC)c1OC` as the compound, how does the growth read?
Answer: -34.8% (active)

Question: Which growth does the source give for `O=c1n(C2OC(CO)C(O)C2O)ccc2nccn12` (stereo not given) here?
Answer: 102% (inactive)

Question: How did the growth turn out when `CCOC(=O)C1=C(c2ccccc2)N=C2SC=C(c3cccc([N+](=O)[O-])c3)N2C1c1ccc(O)cc1` (stereo not given) was run?
Answer: 101% (inactive)

Question: With `COc1ccccc1/C=C/C1=C(C)CCC(c2ccccc2OC)C1C` (stereo not given) as the compound, how does the growth read?
Answer: -3.28% (active)

Question: For `O=C1C2C(c3cccs3)C=C(c3ccc(Cl)cc3)N2C(=S)N1c1ccccc1` (stereo not given), which growth is on record?
Answer: 110% (inactive)

Question: With `COc1cc(/C=N/NC(=O)c2ccc3nc(-c4ccc(Cl)cc4)[nH]c3c2)cc(OC)c1OC` as the compound, how does the growth read?
Answer: 64% (inactive)

Question: With `COC(=O)[C@H]1Cc2c([nH]c3ccccc23)[C@H](c2ccc3c(c2)OCO3)N1` as the compound, how does the growth read?
Answer: 101% (inactive)

Question: `Nc1n[nH]c2cccc(C#Cc3cccc(C(=O)Nc4ccc(Cl)c(C(F)(F)F)c4)c3)c12` was tested. Which growth did it give?
Answer: 42.8% (inactive)

Question: `N#C/C(=C/C=C/c1ccccc1)S(=O)c1ccccc1` (stereo not given) was tested. Which growth did it give?
Answer: -29.8% (active)

Question: Which growth does the source give for `O=C(Nc1ncc(Cc2ccccc2Cl)s1)c1ccc2c(c1)OCCO2` here?
Answer: -19.5% (active)

Question: How did the growth turn out when `NCCCCCNc1noc(Cc2c[nH]c3cc(Br)ccc23)n1` was run?
Answer: -37% (active)

Question: Which growth does the source give for `CCCn1cnc2c(c1=N)C(c1ccc(Cl)cc1)c1sc3c(F)cccc3c1O2` (stereo not given) here?
Answer: 77.7% (inactive)
